Reference: ChEMBL document CHEMBL1961873, “Compounds: GSK PKIS; Assays: Nanosyn kinase panel” (2012)

Columns and labels:
[1] = molecular target: Mitogen-activated protein kinase 3 (Homo sapiens) (UniProt P27361); conditions: at 1 µM;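 further: values are mean percent inhibition of MAPK3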
[2] = molecular target: SRSF protein kinase 3 (Homo sapiens) (UniProt Q9UPE1); conditions: at 0.1 µM
[3] = molecular target: SRSF protein kinase 3 (Homo sapiens) (UniProt Q9UPE1); conditions: at 1 µM
[4] = molecular target: Mitogen-activated protein kinase 14 (Homo sapiens) (UniProt Q16539); conditions: at 0.1 µM
[5] = molecular target: Mitogen-activated protein kinase 14 (Homo sapiens) (UniProt Q16539); conditions: at 1 µM
[6] = molecular target: Mitogen-activated protein kinase 11 (Homo sapiens) (UniProt Q15759); conditions: at 0.1 µM
[7] = molecular target: Mitogen-activated protein kinase 11 (Homo sapiens) (UniProt Q15759); conditions: at 1 µM
[8] = molecular target: T1, Mitogen-activated protein kinase 13 (Homo sapiens) (UniProt O15264); conditions: at 0.1 µM
T1 sequence (whole entry): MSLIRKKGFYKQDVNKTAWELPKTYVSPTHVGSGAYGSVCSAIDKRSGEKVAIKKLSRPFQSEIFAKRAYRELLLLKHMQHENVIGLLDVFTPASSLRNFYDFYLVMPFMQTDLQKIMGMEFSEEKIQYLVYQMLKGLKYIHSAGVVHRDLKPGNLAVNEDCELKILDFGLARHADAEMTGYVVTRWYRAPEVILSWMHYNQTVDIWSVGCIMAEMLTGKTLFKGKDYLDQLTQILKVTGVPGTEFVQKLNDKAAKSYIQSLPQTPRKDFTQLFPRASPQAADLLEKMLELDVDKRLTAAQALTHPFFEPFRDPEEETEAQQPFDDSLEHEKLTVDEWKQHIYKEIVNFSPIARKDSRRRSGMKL

[9] = molecular target: T1, Mitogen-activated protein kinase 13 (Homo sapiens); conditions: at 1 µM
[10] = molecular target: T2, Mitogen-activated protein kinase 12 (Homo sapiens) (UniProt P53778); conditions: at 0.1 µM
T2 sequence (whole entry): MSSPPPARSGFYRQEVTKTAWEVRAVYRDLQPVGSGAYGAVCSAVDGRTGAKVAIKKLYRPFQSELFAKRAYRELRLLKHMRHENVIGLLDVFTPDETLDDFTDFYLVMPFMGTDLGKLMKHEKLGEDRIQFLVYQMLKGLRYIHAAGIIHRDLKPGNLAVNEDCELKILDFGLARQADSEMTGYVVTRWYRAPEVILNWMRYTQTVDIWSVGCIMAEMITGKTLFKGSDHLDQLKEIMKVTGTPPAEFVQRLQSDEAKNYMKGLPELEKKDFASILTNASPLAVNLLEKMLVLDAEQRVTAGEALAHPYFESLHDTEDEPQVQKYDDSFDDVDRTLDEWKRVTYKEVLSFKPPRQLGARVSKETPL

Chain of SRSF protein kinase 3 (Homo sapiens) (Q9UPE1 whole entry): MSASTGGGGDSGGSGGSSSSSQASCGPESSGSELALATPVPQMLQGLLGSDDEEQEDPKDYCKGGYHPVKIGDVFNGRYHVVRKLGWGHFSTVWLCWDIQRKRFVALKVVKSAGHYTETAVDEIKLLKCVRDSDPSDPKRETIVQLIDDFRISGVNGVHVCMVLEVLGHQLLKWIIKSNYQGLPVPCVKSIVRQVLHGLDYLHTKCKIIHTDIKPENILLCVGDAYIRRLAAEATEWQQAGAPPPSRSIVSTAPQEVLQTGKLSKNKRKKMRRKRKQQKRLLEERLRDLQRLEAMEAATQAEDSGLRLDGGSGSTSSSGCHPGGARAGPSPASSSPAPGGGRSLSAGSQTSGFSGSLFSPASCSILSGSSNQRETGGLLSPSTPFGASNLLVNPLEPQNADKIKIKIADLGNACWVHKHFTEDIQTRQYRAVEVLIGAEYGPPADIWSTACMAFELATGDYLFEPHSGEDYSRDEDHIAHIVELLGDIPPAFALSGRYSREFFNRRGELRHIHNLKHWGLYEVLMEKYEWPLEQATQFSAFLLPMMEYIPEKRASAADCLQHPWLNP
Chain of Mitogen-activated protein kinase 14 (Homo sapiens) (Q16539 whole entry): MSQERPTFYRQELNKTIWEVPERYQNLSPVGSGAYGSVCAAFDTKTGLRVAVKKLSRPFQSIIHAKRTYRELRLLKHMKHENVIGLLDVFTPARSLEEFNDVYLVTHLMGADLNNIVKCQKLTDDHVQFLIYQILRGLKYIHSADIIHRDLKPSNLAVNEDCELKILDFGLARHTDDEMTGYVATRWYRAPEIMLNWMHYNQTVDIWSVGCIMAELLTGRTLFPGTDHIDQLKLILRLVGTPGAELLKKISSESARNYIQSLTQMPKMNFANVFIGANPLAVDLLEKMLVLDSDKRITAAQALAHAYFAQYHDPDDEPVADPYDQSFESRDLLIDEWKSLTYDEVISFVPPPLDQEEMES
Chain of Mitogen-activated protein kinase 11 (Homo sapiens) (Q15759 whole entry): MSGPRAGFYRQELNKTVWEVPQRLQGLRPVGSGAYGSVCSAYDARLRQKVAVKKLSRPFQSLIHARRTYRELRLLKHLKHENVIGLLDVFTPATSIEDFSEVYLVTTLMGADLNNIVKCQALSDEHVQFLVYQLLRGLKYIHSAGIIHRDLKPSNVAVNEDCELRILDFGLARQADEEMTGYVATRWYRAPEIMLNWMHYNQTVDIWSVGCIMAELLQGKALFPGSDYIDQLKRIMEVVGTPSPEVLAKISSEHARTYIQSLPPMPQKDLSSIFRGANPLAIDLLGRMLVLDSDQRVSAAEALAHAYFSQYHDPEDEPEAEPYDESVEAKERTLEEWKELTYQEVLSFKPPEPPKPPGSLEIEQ
Chain of Mitogen-activated protein kinase 3 (Homo sapiens) (P27361 whole entry): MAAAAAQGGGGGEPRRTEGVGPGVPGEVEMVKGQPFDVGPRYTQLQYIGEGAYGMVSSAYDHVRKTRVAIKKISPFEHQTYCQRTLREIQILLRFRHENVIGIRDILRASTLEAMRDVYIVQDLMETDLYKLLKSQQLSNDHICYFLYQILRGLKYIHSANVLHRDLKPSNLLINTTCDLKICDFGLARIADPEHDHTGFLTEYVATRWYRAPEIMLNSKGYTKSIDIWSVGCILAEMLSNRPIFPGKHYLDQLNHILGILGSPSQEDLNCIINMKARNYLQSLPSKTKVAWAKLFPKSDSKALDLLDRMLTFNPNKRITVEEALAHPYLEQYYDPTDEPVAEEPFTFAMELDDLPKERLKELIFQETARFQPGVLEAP

SMILES	inhibition [1] [%]	inhibition [2] [%]	inhibition [3] [%]	inhibition [4] [%]	inhibition [5] [%]	inhibition [6] [%]	inhibition [7] [%]	inhibition [8] [%]	inhibition [9] [%]	inhibition [10] [%]
O=C(Nc1n[nH]c2nc(-c3ccco3)c(Br)cc12)C1CC1	2.64	-0.09	-0.41	2.53	6.49	3.09	3.71	1.46	2.57	2.55
Nc1ncnc2occ(-c3ccc(NC(=O)Nc4cc(C(F)(F)F)cc(C(F)(F)F)c4)cc3)c12	2.23	1.52	-0.42	2.48	11	0.21	8.68	-0.42	14.5	-0.95
CCc1cccc(NC(=O)Nc2ccc(Oc3ccc4nc(NC(=O)OC)[nH]c4c3)cc2)c1	2.79	1.41	2.28	2.41	3.05	1.54	6.14	0.54	0.33	-0.64
CC1=C(C(=O)Nc2ccc3[nH]ncc3c2)C(c2ccc(F)cc2)NC(=O)N1 (stereo not given)	3.56	-2.61	-0.84	2.74	6.99	2.94	3.88	0.78	2.31	0.89
CCn1c(-c2nonc2N)nc2cnc(Oc3cccc(NC(=O)c4ccc(OCCN5CCOCC5)cc4)c3)cc21	-0.18	-2.67	-1.29	2.01	5.87	0.84	1.06	-1.34	4.61	8.56
NS(=O)(=O)c1ccc(N/N=C2\C(=O)Nc3ccc(C(=O)NCCc4c[nH]cn4)cc32)cc1	7.89	1.31	-0.05	5.71	8.13	3.37	6.34	-1.15	4.35	4.17
[O-][S+]1CCN(Cc2ccc(-c3ccc4ncnc(Nc5ccc(OCc6ccccc6)c(F)c5)c4c3)o2)CC1	-0.07	-1.09	-1.23	1.59	8.77	3.66	6.24	-1.08	3.34	0.27
Nc1nc(-c2ccc3c(c2)C(=Cc2cc(Br)c(O)c(Br)c2)C(=O)N3)cs1	1.82	-2.97	-1.79	1.75	-0.33	-2.08	2.83	-2.1	-1.28	-1.72
NCc1ccc(-c2nc(-c3ccc(Cl)c(O)c3)c(-c3ccncc3)[nH]2)cc1	0.95	-2.12	-2.01	41	77.1	13.6	54	-0.52	1.79	-0.97
CS(=O)(=O)CCN(CC#N)Cc1ccc(-c2ccc3ncnc(Nc4ccc(OCc5cccc(F)c5)c(Cl)c4)c3c2)o1	1.61	-3.37	-0.95	4.64	3.94	1.26	0.56	3.05	2.39	2.47
COc1ccc(-c2ccncc2)cc1C(N)=O	5.57	0.64	-1.37	7.77	9.51	-0.28	5.04	5.1	6.16	4.29
COc1cc2ncn(-c3cc(O[C@@H](C)c4ccccc4Cl)c(C(N)=O)s3)c2cc1OC	3.07	-3.53	-0.07	6.72	7.39	3.1	2.35	4.76	3.82	3.18
c1cnn2ncc(-c3ccnc(Nc4ccc5c(c4)OCCO5)n3)c2c1	12	-0.61	1.61	7.07	13.3	3.66	9.95	4.89	16.3	0.48
COc1ccccc1Nc1ncc(-c2ccccc2)o1	5.55	-1.49	1.35	10.4	11	4.31	7.08	5.83	4.74	4.14
COc1cc2ncn(-c3cc(OCc4ccccc4C(F)(F)F)c(C(N)=O)s3)c2cc1OC	3.77	-2.16	5.51	9.41	9.56	3.98	7.82	5.41	5.14	4.2
CS(=O)(=O)CCNCc1ccc(-c2ccc3ncnc(Nc4ccc(OCc5cccc(F)c5)c(C(F)(F)F)c4)c3c2)o1	2.51	-1.77	-0.64	4.28	11.8	3.77	8.93	1.37	5.37	1.92
CS(=O)(=O)Nc1ccc(N/C=C2\C(=O)Nc3ccccc32)cc1	-3.47	1.49	0.17	-4.68	-2.23	-0.39	3.42	-3.94	-3.87	-2.29

SMILES	inhibition [1] [%]	inhibition [2] [%]	inhibition [3] [%]	inhibition [4] [%]	inhibition [5] [%]	inhibition [6] [%]	inhibition [7] [%]	inhibition [8] [%]	inhibition [9] [%]	inhibition [10] [%]
O=C1NC(=O)C(N2CCc3ccccc32)=C1c1ccc(Cl)cc1	2.62	1.04	-0.52	3.97	8.43	5.07	4.84	1.06	5.95	3.98
CCN1CCC(CC(=O)Nc2n[nH]c3nc(-c4cccs4)c(Br)cc23)CC1	0.02	-0.78	2.42	-3.19	0.26	-1.99	3.07	-0.36	-1.98	-1.67
COc1cccc(-n2ncc3c(N/N=C/c4cccc(F)c4)ncnc32)c1	0.85	-2.57	-3.83	-0.34	5.39	3.19	0	2.14	6.21	4.04
Cn1cc(C=C2C(=O)Nc3cccnc32)c2ccccc21	2.73	-0.25	-0.47	3.62	7.85	3.65	5.58	-0.63	2.23	2.25
CCn1c(-c2nonc2N)nc2cncc(C(=O)N3CC[C@H](N)C3)c21	2.72	-3.11	-1.83	-0.78	10.7	3.38	9.04	2.29	5.01	0.14
CCCN1CCC(Oc2cc(Nc3nc(Nc4cccc(F)c4C(N)=O)c4cc[nH]c4n3)c(OC)cc2Cl)CC1	2.9	0.09	3.91	0.2	3.85	0.2	0.06	0.04	-0.16	-0.75
COc1ccc(-c2nn3ncccc3c2-c2ccnc(Nc3ccc(Cl)c(C(F)(F)F)c3)n2)cc1	4.01	-2.03	-0.79	4.58	36.1	2.93	16.8	0.64	1.01	1.67
NC(=O)c1cccc(Nc2nccc(Nc3cccc4[nH]ncc34)n2)c1	1.82	0.19	3.95	4.23	2.87	-1.99	3.32	-0.37	1.26	-1.53
CCn1c(-c2nonc2N)nc2c(C#CC(C)(C)O)nc(OC[C@@H](N)c3ccccc3)cc21	1.84	0.05	3.01	1.93	1.14	-1.91	1.34	-0.23	-0.87	-1.46
CC1=C(C(=O)Nc2ccc3[nH]ncc3c2)C(c2ccc(Cl)c(Cl)c2)CC(=O)N1 (stereo not given)	14.6	-0.02	1.57	1.46	4.94	0.46	0.24	-0.61	2.05	-0.46
Cc1nn(C)c2cc(N(C)c3ccnc(Nc4cccc(S(N)(=O)=O)c4)n3)ccc12	0.11	-3.4	-1.66	4.32	19.7	3.77	25.1	1.54	4.16	-0.41
COc1cc(C)c(NC(=O)CN(C)C)cc1Nc1nc(Nc2cccc(F)c2C(N)=O)c2cc[nH]c2n1	0.63	2.12	7.69	1.35	5.59	3.27	3.23	-0.43	1.87	0.52
Cc1cccc(-c2n[nH]cc2-c2ccc3ncccc3n2)n1	0.82	-1.48	-0.43	2.51	12	-0.93	0.8	1.23	-0.48	0.84
Fc1cccc(COc2ccc(Nc3ncnc4sc(-c5cccs5)cc34)cc2Cl)c1	1.8	0.46	0.83	0.93	1.59	-0.98	-0.33	1.26	0.64	0.6
O=C1Nc2ccc(C(=O)c3ccco3)cc2C1=Cc1cc(Cl)c(O)c(Cl)c1	3.14	-3.06	0.75	2.28	6.71	1.71	3.75	0.88	2.9	0.31
CS(=O)(=O)CCNCc1nc(-c2ccc3ncnc(Nc4ccc(F)c(Cl)c4)c3c2)cs1	3.66	2.2	1.52	2.36	5.56	2.75	5.6	2.57	1.21	0.83
